Source: the supplement of paper PMC6555819

Tests used:
Assay in all cases: PBM binding z-score (relative to random genomic background probes); higher = stronger binding; sequences stand for … in GC…GCGATTGACAGCGTAGAATGAAGG
[1] = system: FXR:RXRa (NR concentration 270 nM, RXRa partner concentration 90 nM)
Procedure, shortened: (§1)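 Scanned fluorescence from custom Agilent 4×180K protein-binding microarrays was regression-normalized. Binding z-scores use random background probes as reference. Ligand-free nuclear receptor dimers were incubated on the arrays for 1 h and detected with antibodies against each partner (one per run).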

[2] = system: LXRa:RXRa (NR concentration 270 nM, RXRa partner concentration 90 nM)
Procedure, shortened: as §1

[3] = system: LXRa homodimer (NR concentration 270 nM)
Procedure, shortened: as §1

[4] = system: LXRb:RXRa (NR concentration 270 nM, RXRa partner concentration 90 nM)
Procedure, shortened: as §1

[5] = system: LXRb homodimer (NR concentration 270 nM)
Procedure, shortened: as §1

[6] = system: PPARa:RXRa (NR concentration 270 nM, RXRa partner concentration 90 nM)
Procedure, shortened: as §1

[7] = system: PPARg:RXRa (NR concentration 180 nM, RXRa partner concentration 90 nM)
Procedure, shortened: as §1

[8] = system: PPARg:RXRa 270nM:90nM, anti-RXR (NR concentration 270 nM, RXRa partner concentration 90 nM)
Procedure, shortened: as §1

[9] = system: PPARg:RXRa 30nM:10nM, anti-RXR (NR concentration 30 nM, RXRa partner concentration 10 nM)
Procedure, shortened: as §1

[10] = system: PPARg:RXRa 90nM:30nM, anti-RXR (NR concentration 90 nM, RXRa partner concentration 30 nM)
Procedure, shortened: as §1

ACTAGCAGGCCAAGTTTGGGTCAATCAAACAAAG
PBM binding z-score [1]: 0.471
PBM binding z-score [2]: 0.228
PBM binding z-score [3]: -0.484
PBM binding z-score [4]: 0.918
PBM binding z-score [5]: -1.03
PBM binding z-score [6]: 1.55
PBM binding z-score [7]: -0.0982
PBM binding z-score [8]: 0.263
PBM binding z-score [9]: -0.327
PBM binding z-score [10]: -0.105

TTTCGGAGGACACGAAAGGTCAGAGCTCGACATC
PBM binding z-score [1]: 3.67
PBM binding z-score [2]: 4.36
PBM binding z-score [3]: 4.05
PBM binding z-score [4]: 3.47
PBM binding z-score [5]: 0.13
PBM binding z-score [6]: 3.77
PBM binding z-score [7]: 1.9
PBM binding z-score [8]: 2.77
PBM binding z-score [9]: 0.718
PBM binding z-score [10]: 1.71

TGTCAAAGTTCGAAGGTAACGTAAGTATCCACAC
PBM binding z-score [1]: 1.54
PBM binding z-score [2]: 1.56
PBM binding z-score [3]: 0.166
PBM binding z-score [4]: 1.27
PBM binding z-score [5]: -0.175
PBM binding z-score [6]: 2.58
PBM binding z-score [7]: 4.57
PBM binding z-score [8]: 5
PBM binding z-score [9]: 2.28
PBM binding z-score [10]: 4.19

CCGACTGGGGCAGGGTTACCATAACGCACAGCCA
PBM binding z-score [1]: 0.198
PBM binding z-score [2]: 0.487
PBM binding z-score [3]: -0.443
PBM binding z-score [4]: 0.866
PBM binding z-score [5]: -0.609
PBM binding z-score [6]: 1.41
PBM binding z-score [7]: 1.77
PBM binding z-score [8]: 1.98
PBM binding z-score [9]: 0.254
PBM binding z-score [10]: 1.44

TCATATAGGTGAATGCTAGGTGAAAGTCCGATCT
PBM binding z-score [1]: 1.13
PBM binding z-score [2]: 0.917
PBM binding z-score [3]: -0.0779
PBM binding z-score [4]: 0.789
PBM binding z-score [5]: -0.221
PBM binding z-score [6]: 2.55
PBM binding z-score [7]: 2.75
PBM binding z-score [8]: 3.13
PBM binding z-score [9]: 3.54
PBM binding z-score [10]: 3.07

AGAATGAGGTTATACGTAGATCAGTGAAGAAAGT
PBM binding z-score [1]: 1.96
PBM binding z-score [2]: 1.82
PBM binding z-score [3]: 0.00702
PBM binding z-score [4]: 1.51
PBM binding z-score [5]: 0.326
PBM binding z-score [6]: 2.96
PBM binding z-score [7]: 1.92
PBM binding z-score [8]: 2.13
PBM binding z-score [9]: 0.914
PBM binding z-score [10]: 1.38

CCTCGGAGGACAACAGTAGGTCAGAGCTGCCAGA
PBM binding z-score [1]: 0.249
PBM binding z-score [2]: 0.959
PBM binding z-score [3]: 1.04
PBM binding z-score [4]: 0.175
PBM binding z-score [5]: -0.765
PBM binding z-score [6]: 1.37
PBM binding z-score [7]: 0.475
PBM binding z-score [8]: 0.552
PBM binding z-score [9]: -0.754
PBM binding z-score [10]: 0.0572

TCGAGTAGGTTAGGGGCATTCAAAATGGCGTCGA
PBM binding z-score [1]: 0.3
PBM binding z-score [2]: 0.524
PBM binding z-score [3]: -0.23
PBM binding z-score [4]: 1.22
PBM binding z-score [5]: -0.0733
PBM binding z-score [6]: 1.38
PBM binding z-score [7]: 1
PBM binding z-score [8]: 1.98
PBM binding z-score [9]: 1.27
PBM binding z-score [10]: 1.69

CATCGGAGGACAGAAGGTCAGAGCTGTCCGCTTT
PBM binding z-score [1]: 1.15
PBM binding z-score [2]: 1.44
PBM binding z-score [3]: 0.265
PBM binding z-score [4]: 0.77
PBM binding z-score [5]: -0.44
PBM binding z-score [6]: 1.8
PBM binding z-score [7]: 0.369
PBM binding z-score [8]: 1.27
PBM binding z-score [9]: -0.542
PBM binding z-score [10]: 0.627

CCTACTGGGCCGTCAGGTCATTGATATCAACGTT
PBM binding z-score [1]: 1.31
PBM binding z-score [2]: 0.772
PBM binding z-score [3]: 0.809
PBM binding z-score [4]: 1.21
PBM binding z-score [5]: -0.585
PBM binding z-score [6]: 1.71
PBM binding z-score [7]: 0.704
PBM binding z-score [8]: 1.92
PBM binding z-score [9]: 0.179
PBM binding z-score [10]: 1.15

TTACCAAGTTGAAGGTCGTTGATCCCTCTGTAGA
PBM binding z-score [1]: 2.26
PBM binding z-score [2]: 2.28
PBM binding z-score [3]: 0.241
PBM binding z-score [4]: 1.56
PBM binding z-score [5]: -0.05
PBM binding z-score [6]: 1.59
PBM binding z-score [7]: 0.598
PBM binding z-score [8]: 2.48
PBM binding z-score [9]: 1.36
PBM binding z-score [10]: 2.27

AGAACGAGGGCACGGTGAGTTGATAGCAGAGTAG
PBM binding z-score [1]: 1.12
PBM binding z-score [2]: 0.775
PBM binding z-score [3]: -0.352
PBM binding z-score [4]: 0.306
PBM binding z-score [5]: -0.638
PBM binding z-score [6]: 2.61
PBM binding z-score [7]: 2.7
PBM binding z-score [8]: 2.19
PBM binding z-score [9]: 0.933
PBM binding z-score [10]: 1.2

ATATGTAGTTTACATCCGGGTCATTCAGGCTATG
PBM binding z-score [1]: 1.49
PBM binding z-score [2]: 2.34
PBM binding z-score [3]: 1.08
PBM binding z-score [4]: 2.31
PBM binding z-score [5]: 1.04
PBM binding z-score [6]: 2.59
PBM binding z-score [7]: 1.19
PBM binding z-score [8]: 1.19
PBM binding z-score [9]: 0.609
PBM binding z-score [10]: 1.53

CTCGAAAGGTCGGTTGAGGTGAGAATACGGATAA
PBM binding z-score [1]: 3.46
PBM binding z-score [2]: 1.74
PBM binding z-score [3]: -0.255
PBM binding z-score [4]: 1.42
PBM binding z-score [5]: 0.119
PBM binding z-score [6]: 2.77
PBM binding z-score [7]: 0.632
PBM binding z-score [8]: 1.34
PBM binding z-score [9]: 0.543
PBM binding z-score [10]: 0.887

CCTAGCAGGCCAATCTGGTTCACTCAAGGCTTGA
PBM binding z-score [1]: -0.121
PBM binding z-score [2]: 0.131
PBM binding z-score [3]: -0.596
PBM binding z-score [4]: -0.16
PBM binding z-score [5]: -0.887
PBM binding z-score [6]: 0.0157
PBM binding z-score [7]: -0.419
PBM binding z-score [8]: -0.488
PBM binding z-score [9]: -0.776
PBM binding z-score [10]: -0.865

TCTGCTAGGTCAGTTGGTCAGCCAACGAGCTGCC
PBM binding z-score [1]: 0.772
PBM binding z-score [2]: 0.762
PBM binding z-score [3]: -0.677
PBM binding z-score [4]: 0.196
PBM binding z-score [5]: -0.0137
PBM binding z-score [6]: 1.52
PBM binding z-score [7]: 0.643
PBM binding z-score [8]: 1.9
PBM binding z-score [9]: 1.52
PBM binding z-score [10]: 1.51

CCTACCAGGCCAGGGTCACTCAAGCATTTCGCTT
PBM binding z-score [1]: 2.09
PBM binding z-score [2]: 1.56
PBM binding z-score [3]: -0.206
PBM binding z-score [4]: 2.18
PBM binding z-score [5]: -0.678
PBM binding z-score [6]: 2.88
PBM binding z-score [7]: 0.899
PBM binding z-score [8]: 1.61
PBM binding z-score [9]: -0.554
PBM binding z-score [10]: 0.539

CCGACCGGGGCAGAAAGGTTACCATACCATCCGG
PBM binding z-score [1]: 0.539
PBM binding z-score [2]: 0.79
PBM binding z-score [3]: -0.149
PBM binding z-score [4]: 0.91
PBM binding z-score [5]: -1.19
PBM binding z-score [6]: 1.89
PBM binding z-score [7]: 0.899
PBM binding z-score [8]: 1.07
PBM binding z-score [9]: -0.267
PBM binding z-score [10]: 0.343

CCTACTGGGCCACGAAAGCTCATTGATTCAGTGA
PBM binding z-score [1]: -0.608
PBM binding z-score [2]: -0.413
PBM binding z-score [3]: -0.683
PBM binding z-score [4]: -1
PBM binding z-score [5]: -0.95
PBM binding z-score [6]: -0.132
PBM binding z-score [7]: 1.08
PBM binding z-score [8]: 1.15
PBM binding z-score [9]: -0.145
PBM binding z-score [10]: 0.162

AGAATGAGGTTATTAAGATCAGGGGATTGCGGTC
PBM binding z-score [1]: 1.52
PBM binding z-score [2]: 1.31
PBM binding z-score [3]: 0.0189
PBM binding z-score [4]: 1.18
PBM binding z-score [5]: -0.0318
PBM binding z-score [6]: 2.51
PBM binding z-score [7]: 1.47
PBM binding z-score [8]: 1.87
PBM binding z-score [9]: 0.612
PBM binding z-score [10]: 1.08

AGAACGAGTGCAATGAGTTGATAGCACGGGTGGC
PBM binding z-score [1]: -0.597
PBM binding z-score [2]: -0.443
PBM binding z-score [3]: -0.783
PBM binding z-score [4]: -0.585
PBM binding z-score [5]: -1.04
PBM binding z-score [6]: -0.17
PBM binding z-score [7]: 0.712
PBM binding z-score [8]: -0.327
PBM binding z-score [9]: -0.239
PBM binding z-score [10]: -0.508

TATACAGGGTCAAAGGCCAGCGTACGAATGTCGA
PBM binding z-score [1]: 7.47
PBM binding z-score [2]: 6.28
PBM binding z-score [3]: 2.26
PBM binding z-score [4]: 4.8
PBM binding z-score [5]: 2.36
PBM binding z-score [6]: 6.28
PBM binding z-score [7]: 8.39
PBM binding z-score [8]: 7.25
PBM binding z-score [9]: 5.73
PBM binding z-score [10]: 7.51

TCTAGCAGGCCACAGGGTCACTCAAGAGGTACGG
PBM binding z-score [1]: 1.75
PBM binding z-score [2]: 1.69
PBM binding z-score [3]: -0.338
PBM binding z-score [4]: 1.82
PBM binding z-score [5]: -1.09
PBM binding z-score [6]: 3.23
PBM binding z-score [7]: 2.19
PBM binding z-score [8]: 3.02
PBM binding z-score [9]: 2.18
PBM binding z-score [10]: 2.65
